± gives the standard deviation of the averaged measurements. Of roughly 6,500 targets only a part is listed; those with the largest changes were picked by preference.
These targets were tested with Nc1ncnc2c1ncn2[C@@H]1O[C@H](COP(=O)(O)OP(=O)(O)OP(=O)(O)O)[C@@H](O)[C@H]1O [adenosine triphosphate] (assay: NP40-soluble protein abundance relative to vehicle (solubility fold change) (ratio); higher = more soluble protein in presence of ATP). Conditions: concentration: 1mM.
Procedure, shortened: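 Jurkat crude lysate prepared with a Dounce homogeniser was treated at eight concentrations spanning 0.1 to 10 mM, 10 min at room temperature then 3 min at 37 °C. Solubilisation with 0.8% NP40 and benzonase and ultracentrifugation preceded TMT labelling of the supernatant for LC-MS/MS. Fold change against the detergent-processed vehicle was determined per replicate from vsn-normalised intensities, across three independent experiments.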

Chain of UniProt P53677 (P53677 whole entry): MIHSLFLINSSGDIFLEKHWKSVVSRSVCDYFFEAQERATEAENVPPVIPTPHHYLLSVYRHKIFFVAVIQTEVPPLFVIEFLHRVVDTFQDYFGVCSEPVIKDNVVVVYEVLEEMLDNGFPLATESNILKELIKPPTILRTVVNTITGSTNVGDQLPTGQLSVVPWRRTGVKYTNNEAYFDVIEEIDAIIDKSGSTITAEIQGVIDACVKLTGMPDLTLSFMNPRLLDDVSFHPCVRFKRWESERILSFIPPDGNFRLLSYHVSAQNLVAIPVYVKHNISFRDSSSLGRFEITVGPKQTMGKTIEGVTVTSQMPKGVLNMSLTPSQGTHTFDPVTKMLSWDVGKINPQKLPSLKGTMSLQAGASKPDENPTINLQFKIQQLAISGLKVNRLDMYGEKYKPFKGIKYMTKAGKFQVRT
Chain of UniProt P67775 (P67775 whole entry): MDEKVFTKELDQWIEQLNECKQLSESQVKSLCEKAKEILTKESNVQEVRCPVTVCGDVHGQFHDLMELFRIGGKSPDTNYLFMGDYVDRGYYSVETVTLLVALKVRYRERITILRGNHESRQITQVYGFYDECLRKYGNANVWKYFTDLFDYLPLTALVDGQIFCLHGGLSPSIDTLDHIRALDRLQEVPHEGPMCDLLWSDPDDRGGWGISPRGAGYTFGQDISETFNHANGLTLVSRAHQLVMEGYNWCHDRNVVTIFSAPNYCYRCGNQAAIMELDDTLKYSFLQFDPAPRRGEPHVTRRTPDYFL
Chain of UniProt O94906 (O94906 whole entry): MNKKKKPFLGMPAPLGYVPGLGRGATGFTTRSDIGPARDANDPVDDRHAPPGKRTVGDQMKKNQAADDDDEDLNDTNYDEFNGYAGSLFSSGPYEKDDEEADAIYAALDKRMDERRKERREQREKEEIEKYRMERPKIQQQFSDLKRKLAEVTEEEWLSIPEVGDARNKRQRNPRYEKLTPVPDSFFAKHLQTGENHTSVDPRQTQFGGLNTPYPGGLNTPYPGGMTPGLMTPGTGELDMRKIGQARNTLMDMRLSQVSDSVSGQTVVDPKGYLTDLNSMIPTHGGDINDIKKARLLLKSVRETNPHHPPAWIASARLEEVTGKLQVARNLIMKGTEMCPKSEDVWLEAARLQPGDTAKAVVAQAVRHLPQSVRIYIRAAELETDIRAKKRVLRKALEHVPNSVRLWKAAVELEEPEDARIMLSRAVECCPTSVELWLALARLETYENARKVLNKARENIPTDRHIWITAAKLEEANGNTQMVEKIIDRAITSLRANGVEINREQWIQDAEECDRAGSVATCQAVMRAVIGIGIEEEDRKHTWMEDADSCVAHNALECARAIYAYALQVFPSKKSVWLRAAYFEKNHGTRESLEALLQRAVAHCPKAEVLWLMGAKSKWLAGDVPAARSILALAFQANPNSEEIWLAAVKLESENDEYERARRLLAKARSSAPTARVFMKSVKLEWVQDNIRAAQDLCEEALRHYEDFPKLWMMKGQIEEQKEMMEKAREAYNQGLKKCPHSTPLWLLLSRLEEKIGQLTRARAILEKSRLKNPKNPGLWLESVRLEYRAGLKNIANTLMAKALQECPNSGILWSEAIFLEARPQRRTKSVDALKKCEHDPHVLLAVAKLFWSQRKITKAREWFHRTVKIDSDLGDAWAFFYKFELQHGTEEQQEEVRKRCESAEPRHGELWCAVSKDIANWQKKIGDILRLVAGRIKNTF
Chain of UniProt P23458 (P23458 whole entry): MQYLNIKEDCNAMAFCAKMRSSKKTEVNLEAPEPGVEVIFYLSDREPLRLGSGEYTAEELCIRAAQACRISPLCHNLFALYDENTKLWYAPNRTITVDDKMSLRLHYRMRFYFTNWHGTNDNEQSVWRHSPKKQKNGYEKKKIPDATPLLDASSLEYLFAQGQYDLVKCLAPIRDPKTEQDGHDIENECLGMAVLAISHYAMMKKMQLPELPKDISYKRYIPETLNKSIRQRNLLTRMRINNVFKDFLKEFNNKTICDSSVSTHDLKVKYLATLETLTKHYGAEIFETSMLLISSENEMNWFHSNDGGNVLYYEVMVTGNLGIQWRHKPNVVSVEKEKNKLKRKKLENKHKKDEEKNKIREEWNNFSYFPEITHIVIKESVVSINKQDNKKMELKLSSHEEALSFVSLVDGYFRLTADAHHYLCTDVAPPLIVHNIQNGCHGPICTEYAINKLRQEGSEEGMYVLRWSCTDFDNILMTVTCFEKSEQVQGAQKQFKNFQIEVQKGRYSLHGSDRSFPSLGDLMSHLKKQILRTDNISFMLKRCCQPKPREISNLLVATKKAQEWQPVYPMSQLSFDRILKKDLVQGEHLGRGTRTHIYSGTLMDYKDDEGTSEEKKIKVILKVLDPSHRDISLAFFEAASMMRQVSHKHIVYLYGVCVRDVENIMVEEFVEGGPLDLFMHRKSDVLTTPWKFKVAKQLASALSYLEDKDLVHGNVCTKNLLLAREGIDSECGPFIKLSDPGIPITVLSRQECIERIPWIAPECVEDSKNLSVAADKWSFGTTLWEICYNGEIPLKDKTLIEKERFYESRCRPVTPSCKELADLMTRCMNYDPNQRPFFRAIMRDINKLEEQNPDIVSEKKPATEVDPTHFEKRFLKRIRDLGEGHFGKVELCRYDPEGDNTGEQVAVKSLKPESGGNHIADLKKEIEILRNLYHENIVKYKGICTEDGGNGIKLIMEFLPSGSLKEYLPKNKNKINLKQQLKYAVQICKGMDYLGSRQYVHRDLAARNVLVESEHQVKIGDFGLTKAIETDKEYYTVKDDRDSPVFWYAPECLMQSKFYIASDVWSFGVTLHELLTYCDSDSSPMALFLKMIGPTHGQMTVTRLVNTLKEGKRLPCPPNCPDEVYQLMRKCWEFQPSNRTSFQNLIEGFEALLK
Chain of UniProt P50213 (P50213 whole entry, one chain of several): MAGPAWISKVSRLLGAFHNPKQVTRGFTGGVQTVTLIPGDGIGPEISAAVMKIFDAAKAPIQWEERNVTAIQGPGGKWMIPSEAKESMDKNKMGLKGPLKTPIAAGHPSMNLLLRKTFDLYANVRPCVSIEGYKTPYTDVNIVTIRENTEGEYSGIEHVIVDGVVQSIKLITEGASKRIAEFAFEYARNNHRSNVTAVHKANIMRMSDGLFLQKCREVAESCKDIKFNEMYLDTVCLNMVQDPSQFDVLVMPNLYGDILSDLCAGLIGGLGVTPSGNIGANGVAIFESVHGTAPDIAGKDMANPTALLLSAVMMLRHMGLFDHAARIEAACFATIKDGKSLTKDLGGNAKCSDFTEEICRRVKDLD
Chain of UniProt P13995 (P13995 whole entry): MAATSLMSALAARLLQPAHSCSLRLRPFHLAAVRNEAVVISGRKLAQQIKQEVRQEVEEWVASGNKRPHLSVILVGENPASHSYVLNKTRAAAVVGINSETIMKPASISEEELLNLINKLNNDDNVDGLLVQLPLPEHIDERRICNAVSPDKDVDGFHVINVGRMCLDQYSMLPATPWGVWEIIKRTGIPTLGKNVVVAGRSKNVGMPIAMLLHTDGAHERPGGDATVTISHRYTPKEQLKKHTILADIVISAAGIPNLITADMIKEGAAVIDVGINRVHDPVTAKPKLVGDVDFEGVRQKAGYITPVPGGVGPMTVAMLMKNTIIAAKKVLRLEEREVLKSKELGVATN
Chain of UniProt P63218 (P63218 whole entry): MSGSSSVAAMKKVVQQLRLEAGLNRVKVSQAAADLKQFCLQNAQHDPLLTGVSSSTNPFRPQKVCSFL
Chain of UniProt P83369 (P83369 whole entry): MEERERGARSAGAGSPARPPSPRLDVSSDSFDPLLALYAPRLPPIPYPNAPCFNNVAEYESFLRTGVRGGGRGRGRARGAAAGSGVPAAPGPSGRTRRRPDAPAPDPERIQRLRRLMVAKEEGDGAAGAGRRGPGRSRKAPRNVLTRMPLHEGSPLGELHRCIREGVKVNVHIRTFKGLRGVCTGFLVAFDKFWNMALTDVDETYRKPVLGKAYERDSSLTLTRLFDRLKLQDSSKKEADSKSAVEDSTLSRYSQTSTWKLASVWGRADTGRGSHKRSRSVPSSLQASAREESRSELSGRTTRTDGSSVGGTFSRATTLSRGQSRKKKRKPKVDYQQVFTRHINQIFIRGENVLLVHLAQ
Chain of UniProt P23246 (P23246 whole entry): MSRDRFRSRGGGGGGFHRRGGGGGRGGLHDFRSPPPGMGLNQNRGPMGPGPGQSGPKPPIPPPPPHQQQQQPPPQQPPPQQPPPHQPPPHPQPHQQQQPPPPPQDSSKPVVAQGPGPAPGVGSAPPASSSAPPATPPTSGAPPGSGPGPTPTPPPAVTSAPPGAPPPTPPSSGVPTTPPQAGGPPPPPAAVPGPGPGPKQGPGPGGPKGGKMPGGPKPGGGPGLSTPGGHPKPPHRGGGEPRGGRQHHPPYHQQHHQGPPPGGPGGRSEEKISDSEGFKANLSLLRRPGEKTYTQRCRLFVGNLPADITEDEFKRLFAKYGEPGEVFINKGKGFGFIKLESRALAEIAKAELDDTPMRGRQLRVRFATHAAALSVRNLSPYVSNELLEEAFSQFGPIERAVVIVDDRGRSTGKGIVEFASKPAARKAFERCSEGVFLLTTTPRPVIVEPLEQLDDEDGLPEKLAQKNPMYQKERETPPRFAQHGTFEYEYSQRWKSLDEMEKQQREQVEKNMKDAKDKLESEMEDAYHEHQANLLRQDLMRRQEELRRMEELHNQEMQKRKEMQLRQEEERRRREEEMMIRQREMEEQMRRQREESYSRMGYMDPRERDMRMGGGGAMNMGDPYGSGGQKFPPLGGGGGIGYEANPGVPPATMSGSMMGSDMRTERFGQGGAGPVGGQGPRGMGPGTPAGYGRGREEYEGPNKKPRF
Chain of UniProt P19623 (P19623 whole entry): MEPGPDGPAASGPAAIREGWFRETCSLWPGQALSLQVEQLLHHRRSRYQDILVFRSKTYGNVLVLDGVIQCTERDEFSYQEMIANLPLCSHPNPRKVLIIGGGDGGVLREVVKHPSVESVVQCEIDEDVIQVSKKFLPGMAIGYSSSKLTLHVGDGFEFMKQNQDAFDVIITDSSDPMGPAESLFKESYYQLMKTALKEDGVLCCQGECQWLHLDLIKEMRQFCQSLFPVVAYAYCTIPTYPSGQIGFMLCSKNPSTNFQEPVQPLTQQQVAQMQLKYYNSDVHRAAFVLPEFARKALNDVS

Target	NP40-soluble protein abundance
ARL3 (UniProt P36405)	0.978 ± 0.0088
UniProt P25398	0.879 ± 0.058
SRM (UniProt P19623)	1.03 ± 0.12
SFPQ (UniProt P23246)	1.125 ± 0.0082
RFC3 (UniProt P40938)	1.25 ± 0.036
PPP2CA (UniProt P67775)	0.959 ± 0.061
LSM11 (UniProt P83369)	1.32 ± 0.26
PRPF6 (UniProt O94906)	1.31 ± 0.017
GALT (UniProt P07902)	0.994 ± 0.016
UniProt P49761|P49761-1|P49761-3	1.317 ± 0.008
MTHFD2 (UniProt P13995)	1.02 ± 0.018
GAA (UniProt P10253)	0.981 ± 0.012
UniProt P12268|H0Y4R1	1.14 ± 0.2
UniProt P50750-2|P50750	1.18 ± 0.047
UniProt P50213|H0YLF8	0.98 ± 0.039
UniProt P62854	0.92 ± 0.095
PPT1 (UniProt P50897)	0.942 ± 0.054
HMGN1 (UniProt P05114)	1.23 ± 0.32
UniProt O75400|O75400-2	1.35 ± 0.075
C1QBP (UniProt Q07021)	1.15 ± 0.48
DDX58 (UniProt O95786)	1.06 ± 0.097
UniProt P63218	0.812 ± 0.15
GCSH (UniProt P23434)	0.985 ± 0.048
TOP1 (UniProt P11387)	1.05 ± 0.019
JAK1 (UniProt P23458)	1.21 ± 0.015
AP3M2 (UniProt P53677)	1.09 ± 0.019
HSPA4L (UniProt O95757)	0.964 ± 0.015
MRPS25 (UniProt P82663)	0.942 ± 0.092
CRTAP (UniProt O75718)	1.11 ± 0.024
UniProt P08621|P08621-2	1.33 ± 0.049

Same assay, conditions: concentration: 2mM

Target	NP40-soluble protein abundance
ARL3 (UniProt P36405)	0.944 ± 0.057
UniProt P25398	0.861 ± 0.073
SRM (UniProt P19623)	1.01 ± 0.1
SFPQ (UniProt P23246)	1.302 ± 0.0053
RFC3 (UniProt P40938)	1.3 ± 0.041
PPP2CA (UniProt P67775)	0.925 ± 0.0053
LSM11 (UniProt P83369)	1.26 ± 0.15
PRPF6 (UniProt O94906)	1.5 ± 0.12
GALT (UniProt P07902)	0.972 ± 0.068
UniProt P49761|P49761-1|P49761-3	1.56 ± 0.035
MTHFD2 (UniProt P13995)	1.01 ± 0.02
GAA (UniProt P10253)	1.01 ± 0.021
UniProt P12268|H0Y4R1	0.858 ± 0.18
UniProt P50750-2|P50750	1.26 ± 0.047
UniProt P50213|H0YLF8	0.963 ± 0.04
UniProt P62854	0.912 ± 0.11
PPT1 (UniProt P50897)	0.92 ± 0.019
HMGN1 (UniProt P05114)	2 ± 0.51
UniProt O75400|O75400-2	1.44 ± 0.086
C1QBP (UniProt Q07021)	0.69 ± 0.36
DDX58 (UniProt O95786)	1.03 ± 0.063
UniProt P63218	0.735 ± 0.17
GCSH (UniProt P23434)	0.971 ± 0.024
TOP1 (UniProt P11387)	1.088 ± 0.0094
JAK1 (UniProt P23458)	1.21 ± 0.022
AP3M2 (UniProt P53677)	1.08 ± 0.016
HSPA4L (UniProt O95757)	0.9785 ± 0.0092
MRPS25 (UniProt P82663)	0.951 ± 0.066
CRTAP (UniProt O75718)	1.14 ± 0.032
UniProt P08621|P08621-2	1.42 ± 0.083

From the supplement of paper PMC6411743
